The results in this text go back to PubChem BioAssay.

The subject of experiment [1] is Wnt5a (protein binding on small-molecule microarray). In words: Wnt5a binders on small-molecule microarray, primary screen, biophysical, 635/667 nm fluorescence (AID 1142).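 Note: fluorescence read at 667 nm with signal to noise per printed feature.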 As to conditions: 635 nm fluorescence, higher = more signal.
Experiment [2] can be described thus: cell viability in Huh7 cells, primary screen, cytotoxicity control for HCV replication inhibitor project, CellTiter-Glo luminescence, basal, 48 h (AID 1143).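 Note: Huh7 hepatoma cells carrying a hepatitis C replication reporter with no stimulus; test concentration not given here.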 Conditions: Huh7 HCV replicon, higher = more signal, called active from +8 up or from −8 down. Background: ATP-based viability assays read luminescence as a measure of living cells.
A short description of experiment [3]: P. aeruginosa biofilm formation inhibitors, primary screen, PAO1 strain, BacTiter-Glo luminescence, LB-PBS (AID 1144). As to conditions: 12 h, higher = more signal.
The nature of experiment [4]: CREB reporter modulators without forskolin, primary screen, cell-based, PC12, CRE-LacZ reporter, unstimulated (AID 1145). As to conditions: no forskolin, luminescence, 4.5 h, higher = more signal, called active from +8 up or from −8 down.
Experiment [5] in a line: CREB reporter modulators under forskolin, primary screen, cell-based, PC12, CRE-LacZ reporter, forskolin-stimulated (AID 1146).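 Note: PC12 cells with 6xCRE LacZ reporter stimulated by forskolin 10 µM; beta-galactosidase reporter signal reflecting CREB driven transcription.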 Conditions: luminescence, 4.5 h, higher = more signal, called active from +8 up or from −8 down.
The target in experiment [6] is Streptavidin (Streptomyces avidinii) (UniProt P22629). In words: streptavidin binders on small-molecule microarray, primary screen, artefact control for SMM compound annotation, biophysical, 635/667 nm fluorescence (AID 1147).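 Note: signal reflects streptavidin binding to arrayed compounds as a control protein.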 Conditions: streptavidin binding, higher = more signal.
Streptavidin (Streptomyces avidinii), sequence (P22629 whole entry, looked up): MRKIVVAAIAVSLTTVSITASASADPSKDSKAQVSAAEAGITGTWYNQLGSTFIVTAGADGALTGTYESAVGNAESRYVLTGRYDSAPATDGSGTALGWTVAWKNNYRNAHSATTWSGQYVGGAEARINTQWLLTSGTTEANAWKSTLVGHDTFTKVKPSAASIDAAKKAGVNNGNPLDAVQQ
Experiment [7] can be described thus: small-molecule binders of probe aInhba, primary screen, biochemical, small-molecule microarray, 635/667 nm fluorescence (AID 1148).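 Note: score merges 667nm spot fluorescence with signal-to-noise for antibody binding to printed compounds.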 Conditions: higher = more signal.
The target of experiment [8] is Torsin-1A (Homo sapiens) (UniProt O14656). In words: torsin A binders from cell lysate, primary screen, small-molecule microarray, wild-type, 635/667 nm (AID 1149). Conditions: COS7 hTOR1A-WT lysate, 635 nm fluorescence, higher = more signal.
Torsin-1A (Homo sapiens), sequence (O14656 whole entry, looked up): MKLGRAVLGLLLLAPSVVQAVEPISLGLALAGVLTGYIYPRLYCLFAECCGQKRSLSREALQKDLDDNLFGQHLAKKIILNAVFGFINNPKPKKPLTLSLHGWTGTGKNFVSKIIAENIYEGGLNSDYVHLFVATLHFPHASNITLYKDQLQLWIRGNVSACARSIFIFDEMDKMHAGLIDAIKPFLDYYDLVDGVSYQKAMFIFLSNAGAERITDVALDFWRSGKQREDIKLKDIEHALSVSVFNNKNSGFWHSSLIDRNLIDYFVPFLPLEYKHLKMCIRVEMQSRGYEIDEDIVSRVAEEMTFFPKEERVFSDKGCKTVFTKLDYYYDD
Experiment [9] has the same target. As to the kind of experiment: small-molecule binders of mutant TOR1A in lysate, primary screen, cell lysate, small-molecule microarray, COS7 lysate, 635/667 nm fluorescence (AID 1150).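 Note: score pools 667 nm emission and signal to noise measuring lysate protein binding.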 As to conditions: COS7 hTOR1A mutant lysate, 635 nm fluorescence, higher = more signal.
Experiment [10] relates to Sonic hedgehog protein (Shh). As to the kind of experiment: small-molecule binders of Shh protein, primary screen, biochemical, small-molecule microarray, 635/667 nm fluorescence (AID 1151).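 Note: Shh protein binding to compounds spotted on small-molecule microarray slides; score combines spot fluorescence intensity with signal-to-noise across triplicate slides.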 Conditions: small-molecule microarray binding, 635 nm fluorescence; higher = more signal.
The nature of experiment [11]: E. coli DRC41 culture turbidity changes, primary screen, E. coli filamentation inducer project, strain DRC41, OD650, 48 h (AID 1152).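 Note: E. coli MC1000 strain DRC41 lacking acrAB efflux pump and sulA.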 As to conditions: E. coli DRC41 (acrAB sulA), higher = more signal, called active from +8 up or from −8 down.
Experiment [12] in a line: small-molecule binders of probe aLefty1, primary screen, biochemical, small-molecule microarray, 635/667 nm fluorescence (AID 1153).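 Note: score merges spot fluorescence with signal-to-noise ratio from the scanned slide images.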 As to conditions: higher = more signal.
Experiment [13] can be described thus: PSAC antagonists in infected red cells, primary screen, cell-based, P. falciparum Indochina, OD700, 1 h (AID 1154). As to conditions: P. falciparum Indochina infected RBC osmotic lysis, higher = more signal, called active from +8 up or from −8 down.
Experiment [14] in a line: PSAC antagonists in infected red cells, primary screen, cell-based, P. falciparum Indochina, OD700, 2 h (AID 1155).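 Note: lysis reports solute entry through the parasite surface anion channel PSAC; channel blockers reduce lysis of infected cells.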 As to conditions: P. falciparum Indochina infected erythrocytes, osmotic lysis OD700; higher = more signal, called active from +8 up or from −8 down.
Experiment [15] in a line: osmotic lysis modulators in infected erythrocytes, primary screen, PSAC antagonist project, cell-based, P. falciparum Indochina, OD700, 3 h (AID 1156). As to conditions: higher = more signal, called active from +8 up or from −8 down.
Experiment [16] is described as follows: PSAC antagonists in infected red cells, primary screen, cell-based, P. falciparum Indochina, OD700, 18 h (AID 1157). Conditions: P. falciparum Indochina infected erythrocytes, osmotic lysis OD700, 18 h; higher = more signal, called active from +8 up or from −8 down.
Experiment [17] is described as follows: modulators of S6 phosphorylation in cells, primary screen, cell-based, A549, cytoblot, luminescence, serum-stimulated (AID 1158).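 Note: serum-stimulated A549 lung adenocarcinoma cells; signal is phosphorylated S6 detected by cytoblot immunostaining with HRP secondary.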 As to conditions: A549 phospho-S6 cytoblot, 5 h, higher = more signal.
Experiment [18] concerns the target NADPH oxidase 2 (Homo sapiens) (UniProt P04839). In words: NOX2-dependent H2O2 signal modulators, primary screen, NOX inhibitor project, cell-based, HEK293-NOX2, PMA-stimulated, Amplex Red fluorescence (AID 1159). Note: test concentration not given here. Conditions: 45 min, higher = more signal, called active from +8 up or from −8 down.
Experiment [19] addresses NADPH oxidase 4 (Homo sapiens) (UniProt Q9NPH5). In words: NOX4-dependent H2O2 signal modulators, primary screen, NOX inhibitor project, cell-based, HEK293-NOX4, tetracycline-induced, Amplex Red fluorescence (AID 1160). As to conditions: 45 min, higher = more signal, called active from +8 up or from −8 down.
Experiment [20] has as its target NADPH oxidase 5 (Homo sapiens) (UniProt Q96PH1). In words: NOX5-dependent H2O2 signal modulators, primary screen, NOX inhibitor project, cell-based, HEK293-NOX5, Amplex Red fluorescence (AID 1161). Conditions: HEK293-NOX5, ionomycin, 45 min, higher = more signal.

Active and inactive are the calls of the source. Unless noted, the rule behind the calls is not given here.

NADPH oxidase 4 (Homo sapiens), sequence (Q9NPH5 whole entry, looked up): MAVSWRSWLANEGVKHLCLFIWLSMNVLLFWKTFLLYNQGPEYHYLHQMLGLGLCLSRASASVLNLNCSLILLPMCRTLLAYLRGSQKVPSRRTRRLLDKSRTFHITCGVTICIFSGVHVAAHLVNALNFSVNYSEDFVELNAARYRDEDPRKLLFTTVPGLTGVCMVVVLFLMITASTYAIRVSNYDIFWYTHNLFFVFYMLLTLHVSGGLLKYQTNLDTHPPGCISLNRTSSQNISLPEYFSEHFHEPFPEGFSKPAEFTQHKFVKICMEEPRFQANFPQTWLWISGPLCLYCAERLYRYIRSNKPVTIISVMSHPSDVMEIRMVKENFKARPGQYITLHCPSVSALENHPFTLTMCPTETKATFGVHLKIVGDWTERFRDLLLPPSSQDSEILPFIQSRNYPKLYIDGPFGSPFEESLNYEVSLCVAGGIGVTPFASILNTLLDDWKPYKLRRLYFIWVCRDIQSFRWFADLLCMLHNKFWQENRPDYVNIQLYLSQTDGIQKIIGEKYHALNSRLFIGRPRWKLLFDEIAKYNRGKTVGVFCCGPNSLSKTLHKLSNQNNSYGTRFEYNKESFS
NADPH oxidase 2 (Homo sapiens), sequence (P04839 whole entry, looked up): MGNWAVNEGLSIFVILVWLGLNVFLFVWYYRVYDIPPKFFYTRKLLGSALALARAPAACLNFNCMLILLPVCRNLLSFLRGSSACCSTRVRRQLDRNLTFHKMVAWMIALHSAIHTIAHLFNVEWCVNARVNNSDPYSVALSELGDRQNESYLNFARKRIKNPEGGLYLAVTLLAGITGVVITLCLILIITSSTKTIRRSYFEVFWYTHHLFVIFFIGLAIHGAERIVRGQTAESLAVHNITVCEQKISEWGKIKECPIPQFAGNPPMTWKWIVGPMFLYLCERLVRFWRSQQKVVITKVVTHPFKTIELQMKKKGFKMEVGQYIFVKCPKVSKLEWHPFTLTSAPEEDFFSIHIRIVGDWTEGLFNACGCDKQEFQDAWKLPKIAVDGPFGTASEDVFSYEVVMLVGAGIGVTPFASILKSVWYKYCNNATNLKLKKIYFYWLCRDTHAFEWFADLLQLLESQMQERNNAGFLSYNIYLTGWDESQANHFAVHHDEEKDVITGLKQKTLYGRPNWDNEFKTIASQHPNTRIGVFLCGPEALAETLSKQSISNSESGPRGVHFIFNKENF
NADPH oxidase 5 (Homo sapiens), sequence (Q96PH1 whole entry, looked up): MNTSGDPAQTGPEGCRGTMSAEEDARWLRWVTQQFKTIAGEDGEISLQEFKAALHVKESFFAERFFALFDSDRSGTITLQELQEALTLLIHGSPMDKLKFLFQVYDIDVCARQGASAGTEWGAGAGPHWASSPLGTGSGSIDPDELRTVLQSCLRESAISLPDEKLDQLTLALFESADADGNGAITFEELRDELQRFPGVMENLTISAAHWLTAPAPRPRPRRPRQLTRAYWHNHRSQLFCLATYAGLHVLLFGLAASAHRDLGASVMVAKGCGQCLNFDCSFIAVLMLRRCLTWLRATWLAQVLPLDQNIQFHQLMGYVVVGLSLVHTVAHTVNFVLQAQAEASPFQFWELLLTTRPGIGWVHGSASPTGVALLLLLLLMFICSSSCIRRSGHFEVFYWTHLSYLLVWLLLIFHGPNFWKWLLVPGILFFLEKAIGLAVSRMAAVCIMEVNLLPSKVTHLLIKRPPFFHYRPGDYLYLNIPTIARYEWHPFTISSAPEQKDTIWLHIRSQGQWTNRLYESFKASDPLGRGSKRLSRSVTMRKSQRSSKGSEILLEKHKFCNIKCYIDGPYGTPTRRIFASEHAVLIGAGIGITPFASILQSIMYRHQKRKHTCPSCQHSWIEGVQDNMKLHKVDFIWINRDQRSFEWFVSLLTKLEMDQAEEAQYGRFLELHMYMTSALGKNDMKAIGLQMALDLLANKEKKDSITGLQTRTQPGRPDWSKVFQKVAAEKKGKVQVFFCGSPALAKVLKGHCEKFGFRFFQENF

For the molecule `COc1ccc([Si](C)(C)[C@@H]2[C@@H](CC(=O)N3Cc4ccccc4C[C@H]3CO)O[C@]3(C(=O)N(Cc4cccc(N5C(=O)c6cccc7cccc5c67)c4)c4ccccc43)[C@H]2C)cc1`, the composite z-score came out at 0.51 in experiment [1]; 0.211 in [6]; 0.0091 in experiment [7]; 0.786 with Torsin-1A (Homo sapiens) [8]; 0.535 in the experiment with Torsin-1A (Homo sapiens) [9]; 1.19 in experiment [10]. The composite z-score in experiment [12] was -0.0601. Moreover, the z-score was -4.1 (inactive) in [2]; -0.194 (inactive) in experiment [3]; 0.861 (inactive) in experiment [4]; 0.838 (inactive) in experiment [5]; -0.721 (inactive) in experiment [11]; 2.4 (inactive) in [13]. For the same molecule, the z-score in experiment [14] is 0.963 (inactive); in experiment [15] it was -0.369 (inactive); in [16], 0.376 (inactive); in experiment [17], 0.015; in experiment [18] it was -0.579 (inactive); in [19], 0.668 (inactive). Besides, in [20], the z-score worked out at 2.34.

For the molecule `COCCOC(=O)N1C(=O)[C@@]2(c3cc(C#Cc4ccc(OC)cc4)ccc31)[C@H](c1ccc(O)cc1)N1[C@H](c3ccccc3)[C@H](c3ccccc3)OC(=O)[C@H]1[C@@H]2C(=O)N1CCCCCCC1`, the composite z-score is 0.608 in experiment [1]; 1.25 in experiment [6]; 1.12 in [7]; -0.0107 with Torsin-1A (Homo sapiens) [8]; 0.913 in the experiment with Torsin-1A (Homo sapiens) [9]; 0.379 in [10]. The molecule further displayed a composite z-score in [12] of 2.12. Also, the z-score in experiment [2] is -0.86 (inactive); in [3], -0.144 (inactive); in experiment [4], 0.0653 (inactive); in experiment [5] it was 0.895 (inactive); in [11], -0.329 (inactive); in experiment [13], 0.0963 (inactive). Moreover, the z-score in experiment [14] is 0.0379 (inactive); in experiment [15] it was -1.3 (inactive); in experiment [16], -0.0483 (inactive); in [17], -0.307; in experiment [18], 0.877 (inactive); in experiment [19], 0.482 (inactive). In addition, the z-score in experiment [20] was found to be 0.391.

Turning to `CC(CO)N1C(=O)[C@@H]2[C@H]3C(=O)OCC=C[C@H]3OC23C=CCN(Cc2ccccc2)C(=O)[C@@H]13` (stereo not given in full), the composite z-score was 0.0691 in experiment [1]; -0.245 in experiment [6]; -0.21 in [7]; -1.32 with Torsin-1A (Homo sapiens) [8]; -0.14 with Torsin-1A (Homo sapiens) [9]; -0.0627 in experiment [10]. The molecule further yielded a composite z-score in experiment [12] of -0.191. Moreover, the z-score in experiment [2] was 0.0021 (inactive); in experiment [3], -1.11 (inactive); in [4], -1.44 (inactive); in [5], -1.08 (inactive); in experiment [11], 2.36 (inactive); in [13] it was 0.116 (inactive). Besides, the z-score in [14] is -1.05 (inactive); in [15], -0.355 (inactive); in experiment [16], -1.39 (inactive); in [17], 0.473; in [18], 0.991 (inactive); in [19], 0.662 (inactive). In experiment [20], the z-score was 1.49.

In the case of `CCCCC(O)C1C=CC2C(=O)N(c3ccccc3)C(=O)C2N1Nc1ccc(C(C)C)cc1` (stereo not given), the composite z-score was 0.261 in [1]; 0.486 in experiment [6]; 0.341 in experiment [7]; -0.149 with Torsin-1A (Homo sapiens) [8]; 0.214 with Torsin-1A (Homo sapiens) [9]; -0.207 in experiment [10]. The same molecule gave a composite z-score in experiment [12] of 0.484. The z-score in [2] was -0.714 (inactive); in experiment [3], -0.905 (inactive); in experiment [4] it was 1.38 (inactive); in experiment [5], 0.232 (inactive); in experiment [11], -0.759 (inactive); in [13], 2.81 (inactive). Further, the z-score is 1.44 (inactive) in experiment [14]; 0.39 (inactive) in [15]; 1.39 (inactive) in experiment [16]; -0.843 in experiment [17]; -1.5 (inactive) in experiment [18]; -3.21 (inactive) in experiment [19]. Also, the z-score in experiment [20] was -1.92.

For the molecule `O=C1c2ccccc2[C@](Cc2ccccc2I)(C(=O)NCC(F)(F)F)[C@H](c2ccc(CO)cc2)N1C1CCCCC1`, the composite z-score in experiment [1] was 0.2; in experiment [6], 1.1; in [7], 0.029; with Torsin-1A (Homo sapiens) [8] it was 0.365; with Torsin-1A (Homo sapiens) [9], 0.936; in experiment [10] it was 0.176. In [12], this molecule showed a composite z-score of 0.0686. The z-score in experiment [2] was -0.772 (inactive); in experiment [3], 1.01 (inactive); in experiment [4], 0.324 (inactive); in experiment [5] it was 2.63 (inactive); in experiment [11] it was 1.25 (inactive); in [13], 7.04 (inactive). For the same molecule, the z-score was 0.605 (inactive) in experiment [14]; 2 (inactive) in experiment [15]; 0.0361 (inactive) in experiment [16]; 0.175 in [17]; -2.92 (inactive) in [18]; 0.179 (inactive) in [19]. In addition, the z-score in [20] came to 1.69.
